# Marburg entry inh – Marburg virus entry inhibition. AID 540276. Marburg virus pseudotyped entry inhibition, cell reporter. Potency, µM (highest dose often 37.8 µM), inactives show top-dose activity change, negative = inhibition, hits mostly inhibitors. 1.8% of 300,000 active; calls by dose curve; tested in HEK293 cells; also: potency is read from the fitted curve at half-maximal effect
# Vaccinia Venus – vaccinia inhibition (Venus reporter); 0.46% of 330,000 active; Vaccinia virus Venus reporter expression, fluorescence; Potency, µM (doses to about 36.5 µM), without a hit: at the top dose activity change, negative = inhibition, hits mostly inhibitors; calls by dose curve; tested in A549 cells; also: potency is read from the fitted curve at half-maximal effect; nearly all actives have a fitted effect of over 30% in size
# FMDV inh – blocks foot and mouth disease virus. FMDV antiviral cell-based qHTS. Potency, µM (titrated, usually from 57.9 µM), inactives show top-dose activity change, negative = inhibition, actives largely listed as inhibitors. 1.2% of 410,000 active; calls by dose curve; tested in HEK293T cells; also: read-out not given here; potency is read from the fitted curve at half-maximal effect; nearly all actives have a fitted effect of over 45% in size
# LASV entry inh – blocks Lassa virus binding to or entry into cells | Potency, µM (doses to about 37.9 µM), for the others: at the highest dose activity change, negative = inhibition, actives largely listed as inhibitors | AID 540256 | 1.2% of 300,000 active | Lassa virus pseudotype entry inhibition, cell reporter; calls by dose curve; tested in HEK293 cells; also: potency is read from the fitted curve at half-maximal effect; nearly all actives have a fitted effect of over 50% in size
# VACV mCherry inh – inhibitors of vaccinia virus infection (mCherry reporter signal); Vaccinia virus mCherry reporter infection, fluorescence; Potency, µM (highest dose often 36.5 µM), without a hit: top-dose activity change, negative = inhibition, most hits filed as inhibitors; 0.63% of 310,000 active; AID 720579; calls by dose curve; tested in A549 cells; also: potency is read from the fitted curve at half-maximal effect; nearly all actives have a fitted effect of over 35% in size
# HCMV antiviral – inhibitors of human cytomegalovirus; HFF cells, HCMV-luciferase reporter, 72 h; active compounds read low; activity change, negative = inhibition, % at 57.5 µM; 4.5% of 410,000 active; AID 1259415; in the data active = activity change below about -60%; inconclusive = no clear call, values can overlap the other calls; inactive = above about -39%
#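 After 16 h attachment at 37C, HFF cells received test compound and HCMV-luciferase (1 PFU/cell); reporter luminescence read 72 h later, data normalized against buffer-only and known inhibitor Salinomycin.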
# The depositor's hits bear a star; i = inactive; ? = inconclusive; nt = no result shown; ! = not active in a repeat; [ ] = remark or other dose. An excerpt weighted towards active compounds, which were near 6.5% of everything screened. % is scaled to controls: 0 for no effect and ±100 for the full control effect.
SMILES,Marburg entry inh,Vaccinia Venus,FMDV inh,LASV entry inh,VACV mCherry inh,HCMV antiviral
Cc1cccc(N2CCN(C(=O)c3cn(CC(C)C)c(=O)c4c3c3ccccc3n4C)CC2)c1C,7%[46.1 µM],?,-14%,4%[46.1 µM],?,8
CCCn1ccc2c(OCC(=O)Nc3ccc(OC)c(OC)c3)cccc2c1=O,nt,-18%,?,?,-9%,-27
CCN1C(=O)C(=Cc2ccc(C)s2)C(=O)N(CC)C1=S,?,18%,40µM*,?,9%,32
c1ccn(-c2ncnc3sc4c(c23)CCCC4)c1,28%,-25%,?,-2%,nt,?
CCOc1cc(CNc2ccc3c(c2)OCCO3)cc(Br)c1OC,?,?,25µM*,?,?,-86*
CN1CCN(c2ccc(-c3cc(NC=O)c4ncc(-c5ccc(F)c(Cl)c5)n4c3)cc2)CC1,nt,-18%,14%,nt,?,-92*
Cc1ccc(-c2onc(C)c2C)cc1S(=O)(=O)N1CCOc2ccc(Cl)cc21,nt,-6%,?,-22%[46.1 µM],-19%,-62*
Cc1ccc(NS(=O)(=O)c2cc(C(=O)NCCSc3ccc(C)cc3)ccc2C)cc1,?,?,nt,?,?,-98*
O=[N+]([O-])c1ccc(N/N=C/c2sc(N3CCOCC3)nc2-c2ccccc2)c(S(=O)(=O)Nc2ccc(Cl)cc2)c1,nt,nt,?,nt,nt,-88*
Cc1cc(F)ccc1NC(=O)Cn1cc(S(=O)(=O)NC(C)C)c(S(=O)(=O)NC(C)C)c1,nt,-4%,7%,28%[46.1 µM],i,12
Cc1ccc(/C=N/NC(=O)c2ccc3nc[nH]c3c2)o1,-6%[46.1 µM],-9%,-12%,4%[46.1 µM],i,-60*
Oc1c(CN2CCOCC2)cc(COCc2ccccc2)c2cccnc12,?,?,-6%,?,7.1µM*,-95*
Cc1nn(Cc2ccc(Cl)c(Cl)c2)c(C)c1NC(=O)c1noc2c1CCc1ccccc1-2,?,-16%,?,-25%[46.1 µM],?,-39
NC(=O)COc1ccc(C(=O)/C=C2/C(=O)Nc3ccccc32)cc1,?,-21%,?,?,-22%,-19
CN1CCc2nc(NC(=O)COc3ccc4ccccc4c3)sc2C1,?,-19%,-16%,?,-15%,-82*
COc1ccc(CC(=O)Nc2cccc(-c3ccc4nnc(C)n4n3)c2)cc1,?,14%,-25%,13%[46.1 µM],-14%,72
Cc1ccc(C(=O)c2cc([N+](=O)[O-])ccc2N2CC(C)OC(C)C2)cc1 (centres undefined),nt,nt,15%,nt,nt,-15
C[N+](C)(C)CCC(=O)c1cccc2ccccc12,4.5µM*,?,-20%,nt,?,nt
CC(OC(=O)C1CCN(S(=O)(=O)c2ccc(C(C)(C)C)cc2)CC1)C(=O)N(C)C1CCCCC1 (centres undefined),nt,nt,40µM*,nt,nt,?
CCCS(=O)(=O)NCc1c(C)ncc2c1CCN(C(=O)c1c(F)ccc(F)c1F)C2,nt,7%,-8%,nt,-1%,nt
COc1ccc(N2CCN(Cc3nc4c(c(=O)[nH]c(=O)n4C)n3CC(C)C)CC2)cc1,7%[46.1 µM],-5%,-8%,3%[46.1 µM],-12%,19
COc1ccc(NC(=O)C2CCCN(c3ncnc4c3nc3n4CCCCC3)C2)c(OC)c1 (centres undefined),nt,-3%,-27%,14%[46.1 µM],5%,16
c1ccc2c(c1)Nc1cc3ccccc3cc1S2,0%[46.1 µM],7%,33%,20%,-13%,6
CC(C)(CO)NC(=O)c1cnn(-c2nccc(-c3ccc4c(c3)OCO4)n2)c1C1CC1,nt,-19%,29%,nt,-23%,nt
COc1ccc(CN(C)Cc2c(O)ccc3cc(Br)ccc23)cc1OC,?,-14%,-4%,4%[46.1 µM],?,-66*
SMILES,Marburg entry inh,Vaccinia Venus,FMDV inh,LASV entry inh,VACV mCherry inh,HCMV antiviral
COc1ccccc1NCC(=O)N/N=C/c1c(O)ccc2ccccc12,nt,nt,-6%,nt,nt,-95*
N#C/C(=N\Nc1ccc(Cl)cc1)C(=N)N1CCCCCC1,5%,nt,54%,0%,nt,77
COc1ccc2oc(=O)c(C(=O)N3CCN(C(=O)c4ccccc4)CC3)cc2c1,-1%[46.1 µM],-8%,-17%,-3%[46.1 µM],i,-95*
COC(=O)c1c(NC(=O)/C=C/C(=O)O)sc(Cc2ccccc2)c1C,11µM*,-13%,?,-6%,-27%,nt
COc1ccc(C(=O)C(CN2CCOCC2)c2ccccc2)cc1 (centres undefined),?,10µM*,11µM*,13µM*,10µM*,-99*
CCCCNc1c(-c2ccc(OC)c(SC(C)CC)c2)nc2ccc(C)cn12 (centres undefined),nt,-16%,32µM*,nt,?,-63*!
O=C(CCCc1c[nH]c2ccccc12)N1CCOCC1,3%[46.1 µM],-3%,44%,10%,-11%,78
CCCC(=O)NC(c1ccco1)c1cc(Cl)c2cccnc2c1O (centres undefined),?,?,-4%,?,?,-98*
CC(C)Cn1c(N)c(C(=O)COC(=O)/C=C/c2ccccc2)c(=O)n(C)c1=O,10µM*,-20%,16µM*,?,?,-76*
Cc1cc(-c2ccccc2)nc2[n+]1CCN2C,-28%,-28%,nt,-20%,-22%,-84*
Cc1nc(N2CCOCC2)c2c3c(sc2n1)CCC3,0%,-15%,-25%,-1%,-20%,-2
CCCCCSc1cc(OC)c(CCN(C)C)cc1OC,?,?,-1%,?,nt,-37
O=C1C(Cl)=C(NCc2cccnc2)C(=O)c2ccccc21,?,28µM*,?,?,?,-28
Cc1ccc(-n2ncc3c2CCCC3NC(=O)CCCN2CCCC2=O)cc1C (centres undefined),-4%,-10%,0%,-10%,-11%,-7
Cc1cc(C(=O)CCl)c(C)n1-c1ccon1,?,-18%,22µM*,?,-16%,?
COc1ccc(NC(=O)c2ccc([N+](=O)[O-])s2)c([N+](=O)[O-])c1,nt,nt,35%,nt,nt,-85*
CN(C)c1ccc(/C=C2\C=Cc3cc([N+](=O)[O-])ccc32)cc1,nt,30%,nt,nt,-11%,nt
COc1ccc(/C=C2\SC(=S)N(CCC(=O)N3CCCCC3CCO)C2=O)cc1 (centres undefined),nt,nt,?,nt,nt,-84*
CC1=NOC(=O)/C1=C/c1ccc(O)c(Br)c1,11%[46.1 µM],-4%,25µM*,3%[46.1 µM],i,22
CCN1CCN(c2c(S(=O)(=O)c3ccc(OC)cc3)cnc3cc(OC)c(OC)cc23)CC1,?,-14%,-17%,nt,-26%,-39
O=C1c2ccc(-c3nc4ccccc4o3)cc2C(=O)N1Cc1cccnc1,0%,-1%,nt,7%,-15%,-25
CN(C)c1ccc(/C=C2\Cc3ccccc3C2=O)cc1,nt,41%,nt,nt,-13%,nt

# Compound activity (PubChem BioAssay)
